Hits are enriched below; roughly 3.9% of the tested compounds scored in any of these assays.
esBAF inh: inhibitors of esBAF chromatin remodeling in mouse ES cells; 350,000 tested, 2% active; AID 602393; reporter increase, % at 12.5 µM; Bmi1-luciferase knock-in reporter, 24 h; 100% = twice the neutral-well signal; in the data active = activation above about 40%; inconclusive = no clear call, values can overlap the other calls;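 also: a rise in the Bmi1 reporter signal indicates esBAF inhibition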
Wnt bcat act: activators of Wnt/beta-catenin signaling | Wnt/beta-catenin reporter cell assay, activator, plate reader | 300,000 tested, 1.2% active | activation, % at 9.35 µM | AID 743398; in the data active = activation above about 30%, passing the limit was not always enough; inconclusive = no clear call, values can overlap the other calls
HSF1 inh: HSF1 inhibition. activity change, negative = inhibition, % at 7.5 µM (by protocol). NIH3T3-HGL HSE-luciferase, MG132-induced, luminescence 8 h; hits give low values. AID 2098. 300,000 tested, 0.77% active;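 active = more than half of replicate wells show activity change below -50%, luminescence cut by over half; inconclusive = some wells, but at most half, below -50%; inactive = no replicate well below -50%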;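 also: luciferase reports HSF-1 transcriptional activity via heat shock element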
HSF1 activator: increases HSF-1 driven luciferase reporter signal; NIH3T3-HGL HSF-1 luciferase reporter, MG132, 8 h; 100% = twice DMSO control signal; activation, % at 9 µM; 300,000 tested, 1.7% active; AID 504408;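 active = mean replicate activation of at least 50% with a set share of replicates each reaching 50%; inconclusive = only one of those two conditions met; inactive = mean below 50% and too few replicates reaching it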
MITF TRPM1 HTS: increases MITF-driven TRPM1 promoter luciferase signal. SK-MEL-5 TRPM1-promoter luciferase, 24 h; % of positive control, neutral wells = 0. activation, % at 12.5 µM. 300,000 tested, 0.75% active. AID 588334;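 active = mean activation of at least 80% with every replicate also reaching 80%; inconclusive = mean reaches 80% but some replicate falls short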
Of the large screens only hits and unclear results are named; the others gave an inactive call.

O=C(CCC1CCCNC1)c1ccccc1 (centres undefined)	HSF1 inh -70.3 (no result: esBAF inh, Wnt bcat act, MITF TRPM1 HTS)
CCCNC(=O)Nc1ccc2c(c1)C(=O)N(C)C[C@@H](OC)[C@@H](C)CN(CCC)[C@H](C)CO2	none (no result: Wnt bcat act, HSF1 inh, HSF1 activator, MITF TRPM1 HTS)
CCn1c(C(=O)NC2CCC(C)CC2)cc2sccc21 (centres undefined)	esBAF inh 52, MITF TRPM1 HTS 92
CO[C@@H]1CN(C)C(=O)c2cc(NC(C)=O)ccc2OC[C@H](C)N(Cc2ccccc2C(=O)O)C[C@H]1C	none (no result: Wnt bcat act, HSF1 inh, HSF1 activator, MITF TRPM1 HTS)
O=C(c1cc(-c2ccc(Cl)cc2Cl)on1)N1CCOCC1	none
O=C(N/N=C/c1cccc(F)c1)c1csc2c1CCCC2	esBAF inh 50, MITF TRPM1 HTS 142 (no result: Wnt bcat act)
C[C@@H]1CN([C@@H](C)CO)C(=O)c2cc(NC(=O)c3ccncc3)ccc2O[C@@H](C)CCCCO[C@@H]1CN(C)S(C)(=O)=O	none (no result: Wnt bcat act, HSF1 inh, HSF1 activator, MITF TRPM1 HTS)
COc1ccccc1C(=O)Nc1ccc(N2CCN(S(C)(=O)=O)CC2)cc1	esBAF inh 44, HSF1 activator 78 (no result: Wnt bcat act, MITF TRPM1 HTS)
Cc1cc2oc(=O)cc(Cn3ncc(Cl)c(Cl)c3=O)c2cc1Cl	HSF1 activator 81 (no result: Wnt bcat act)
COc1ccc(NC(=O)CCCn2c(=O)oc3ccccc32)cc1Cl	HSF1 activator 62, MITF TRPM1 HTS 154 (no result: esBAF inh)
CCC(=O)NC(=S)Nc1ccc2oc(-c3ccc(OC)cc3)nc2c1	none (no result: esBAF inh)
CC(=O)N(C)C[C@H]1Oc2ncc(C#Cc3ccc(F)cc3)cc2C(=O)N([C@@H](C)CO)C[C@@H]1C	none (no result: Wnt bcat act, HSF1 inh, HSF1 activator, MITF TRPM1 HTS)
COC(=O)c1ccc(/C=N/Nc2nc3ccccc3[nH]2)cc1	none (no result: esBAF inh)
Cc1ccc(NC(=O)Cn2nnc(-c3ccc4c(c3)OCO4)n2)cc1F	none
O=C(NCC[C@@H]1CC[C@H](NS(=O)(=O)c2cccc(F)c2)[C@H](CO)O1)C1CCCCC1	none (no result: Wnt bcat act, HSF1 inh, HSF1 activator, MITF TRPM1 HTS)
O=C(NCc1cccs1)c1ccc([N+](=O)[O-])cc1Cl	HSF1 inh -70 (no result: esBAF inh)
O=C(CCN1Cc2ccccc2C1)c1ccc2c(c1)OCCO2	none (no result: Wnt bcat act)
CC(=O)c1sc(N/N=C/c2cccc([N+](=O)[O-])c2)nc1C	esBAF inh 59.6, MITF TRPM1 HTS 105.0
COc1cc(C(C)=O)ccc1OCc1cc(C(=O)N(C)CCC2CCCCO2)no1 (centres undefined)	esBAF inh 50.9, Wnt bcat act inconclusive, MITF TRPM1 HTS inconclusive
BrC(/C=N/Nc1nc(N2CCOCC2)nc(N2CCOCC2)n1)=C/c1ccccc1	HSF1 activator 64 (no result: esBAF inh, Wnt bcat act)
O=C(N[C@@H]1CC[C@H](CC(=O)N2CCC(Cc3ccccc3)CC2)O[C@@H]1CO)c1cnccn1	none (no result: Wnt bcat act, HSF1 inh, HSF1 activator, MITF TRPM1 HTS)
COc1cccc(NC(=O)c2ccncc2)c1	none (no result: Wnt bcat act)
CC(=O)c1ccc(N(C(=O)c2ccco2)C(C(=O)NC2CCCC2)c2ccc(N3CCOCC3)cc2)cc1 (centres undefined)	HSF1 activator 69
CCc1ccc(-c2ccc(SCC(=O)NC3CCCC3)nn2)cc1	esBAF inh 47 (no result: HSF1 inh, HSF1 activator, MITF TRPM1 HTS)
O=C(NCc1ccco1)c1cccc(F)c1	none (no result: Wnt bcat act)
COc1ccc(Nc2nc(-c3ccccc3)nc3ccccc23)c(OC)c1	none
COc1ccc(NC(=O)c2ccc3c(c2)OCO3)cc1Cl	MITF TRPM1 HTS 88 (no result: esBAF inh, Wnt bcat act)
Cc1ccc(-c2cnc3c(c2)C(=O)N([C@H](C)CO)C[C@@H](C)[C@@H](CN(C)S(C)(=O)=O)O3)cc1	none (no result: Wnt bcat act, HSF1 inh, HSF1 activator, MITF TRPM1 HTS)
O=C([C@@H]1[C@@H](CO)[C@@H]2Cn3c(cccc3=O)[C@H]1N2C(=O)c1ccccn1)N1CCCCC1	none (no result: Wnt bcat act, HSF1 inh, HSF1 activator, MITF TRPM1 HTS)
O=C(N/N=C/C(Cl)=C/c1ccccc1)c1ccco1	esBAF inh 70, HSF1 activator 54
Nc1c(-c2ccc(Cl)cc2)cnn1-c1cccc(C(F)(F)F)c1	esBAF inh 68
CC(=O)c1ccc(NC(=O)CO/N=C(\C)c2cccs2)cc1	none (no result: esBAF inh, Wnt bcat act)
CCCCc1c(C)nn(-c2nnc3c4ccccc4n(C)c3n2)c1C	esBAF inh 48 (no result: Wnt bcat act)
COc1ccccc1NC(=O)N1CC[C@@H]2[C@H]1c1cc(-c3ccccc3)ccc1N(C)[C@@H]2CO	none (no result: Wnt bcat act, HSF1 inh, HSF1 activator, MITF TRPM1 HTS)
CC1=CC2C(C(O)CC3(C)C2CC(C)C32OCOC23COCO3)C2(C)C/C(=C\O)C(=O)C=C12 (centres undefined)	HSF1 inh 94, HSF1 activator 94 (no result: esBAF inh)
COc1cccc(C(=O)Nc2cccc(C(C)=O)c2)c1	esBAF inh 52
Cc1cccc(Nc2nc(-c3cccs3)cs2)n1	esBAF inh 50
Cc1ccc(-c2cc(-c3ccccc3)c(C#N)c(Br)n2)cc1	none (no result: esBAF inh)
CCOc1ccc2c(c1)ncn2Cc1ccccc1	none (no result: esBAF inh)
CC(=O)Nc1cccc(C)c1	none (no result: HSF1 inh, HSF1 activator)
O=C1NC(c2ccc(Br)cc2)=N/C1=C/c1ccco1	MITF TRPM1 HTS 97.1 (no result: esBAF inh, Wnt bcat act)
CCOC(=O)C1=C(c2ccccc2)NC(SC)=C(C#N)C1c1ccco1 (centres undefined)	HSF1 activator 51
C[C@@H]1CN([C@@H](C)CO)S(=O)(=O)c2ccc(C#CCN(C)C)cc2O[C@@H]1CN(C)Cc1ccccc1	none (no result: Wnt bcat act, HSF1 inh, HSF1 activator, MITF TRPM1 HTS)
CC(C)(C)c1ccc(C(=O)NCCC(=O)N2CCCC2)cc1	esBAF inh 47
CCc1nc2sc3c(c2c(=O)n1N)CC(C)(C)OC3	none (no result: esBAF inh)
Cc1ccc(CN(C)C(=O)c2cc(COc3ccc(F)cc3Cl)on2)o1	esBAF inh 60, HSF1 activator 54
O=C(NC(=S)Nc1cccc(Cl)c1N1CCCCC1)c1ccc2c(c1)OCCO2	HSF1 inh -58 (no result: esBAF inh)
C/C=C/c1cnc2c(c1)C(=O)N([C@@H](C)CO)C[C@H](C)[C@@H](CN(C)CC1CCCC1)O2	none (no result: Wnt bcat act, HSF1 inh, HSF1 activator, MITF TRPM1 HTS)
CN=Cc1cc(-c2ccccc2)sc1O	esBAF inh 64.4
COc1cc(/C=N/Nc2nc3ccccc3[nH]c2=O)ccc1O	none (no result: esBAF inh)
CCCN(C)C[C@H]1Oc2cc(/C=C/c3ccccc3)ccc2S(=O)(=O)N([C@@H](C)CO)C[C@H]1C	none (no result: Wnt bcat act, HSF1 inh, HSF1 activator, MITF TRPM1 HTS)
CC(C)C1CC(=O)NC(SCC(=O)Nc2ccc(Br)cc2)=C1C#N (centres undefined)	esBAF inh 98.9
Cc1ccccc1OCC(=O)Nc1ccc2c(c1)C(=O)N(CCC(=O)O)C2=O	HSF1 inh -51
O=C(Nc1ccon1)c1sc2cc(F)ccc2c1Cl	esBAF inh 71 (no result: Wnt bcat act, HSF1 inh, HSF1 activator, MITF TRPM1 HTS)
Cc1ccc(NC(=O)CCn2c(=O)oc3ccccc32)cc1	none
CCOc1cccc(-c2c(C(=O)N/N=C/c3ccco3)nnn2-c2nonc2N)c1	none
Cc1ccc(NC(=O)CCn2cnc3cc(C)c(C)cc32)cc1	none
O=C(CNC(=O)c1ccccc1)OC1CCCCC1	Wnt bcat act 47 (no result: esBAF inh)
COc1ccc(NC(=O)Nc2ccc3c(c2)C(=O)N([C@@H](C)CO)C[C@@H](C)[C@@H](CN(C)S(=O)(=O)c2cn(C)cn2)OCCCC[C@H](C)O3)cc1	none (no result: Wnt bcat act, HSF1 inh, HSF1 activator, MITF TRPM1 HTS)
